The text below walks through data of PubChem BioAssay (Tox21).

Assay [1] can be described thus: qHTS assay to identify small molecule agonists of the sonic hedgehog signaling (Shh) pathway (AID 1259368; calls by dose curve;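 also: NIH/3T3-derived 3T3Gli1-Luc cells carrying a stable Gli1-driven firefly luciferase reporter; series mostly up to about 92 µM; nearly all actives have a fitted effect of over 15% in size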). The method in brief:
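Cells of a mouse NIH/3T3 clone stably expressing luciferase under the Gli1 transcriptional response element are exposed to test chemicals for 24 hr at 37 C. Pathway activation is detected as a rise in luminescence.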
(In general: In qHTS, concentration-response curves come from the screen itself.)

A short description of assay [2]: qHTS assay to identify small molecule antagonists of the sonic hedgehog signaling (Shh) pathway (AID 1259369; calls by dose curve; also: potency is read from the fitted curve at half-maximal effect; nearly all actives have a fitted effect of over 45% in size). A digest of the protocol:
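Cells are plated and held 4hr at 37 C, compounds (DMSO) are pinned in, conditioned medium is added to stimulate the pathway, and after 24hr luciferase reagent is added for 30min before luminescence is read.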

Assay [3] in a line: qHTS assay to identify small molecule agonists of the androgen receptor (AR) signaling pathway in the presence of an antagonist - cell viability counter screen (AID 1259379).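 Also: MDA-kb2 human breast cancer cells carrying an MMTV luciferase reporter; series mostly up to about 92 µM; nearly all actives have a fitted effect of over 25% in size.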 A digest of the protocol:
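Cytotoxicity is assessed by CellTiter-Fluor in MDA-kb2 cells carrying an MMTV-driven luciferase reporter. Cells receive 3.0uM nilutamide plus compounds at 15 concentrations and incubate 16 hr at 37C without CO2 before fluorescence reading.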

The target of assay [4] is Androgen receptor (Homo sapiens) (UniProt P10275). Kind of assay: qHTS assay to identify small molecule agonists of the androgen receptor (AR) signaling pathway in the presence of an antagonist (AID 1259381; calls by dose curve; also: nearly all actives have a fitted effect of over 15% in size; also: potency is read from the fitted curve at half-maximal effect). A digest of the protocol: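 Agonist-mode confirmation screen: human MDA-kb2 cells stably expressing luciferase under an MMTV promoter bearing AR and GR response elements, co-treated with 3.0uM nilutamide (final). Luminescence measured after 16hr compound incubation.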
Androgen receptor (Homo sapiens), sequence (P10275 whole entry, looked up): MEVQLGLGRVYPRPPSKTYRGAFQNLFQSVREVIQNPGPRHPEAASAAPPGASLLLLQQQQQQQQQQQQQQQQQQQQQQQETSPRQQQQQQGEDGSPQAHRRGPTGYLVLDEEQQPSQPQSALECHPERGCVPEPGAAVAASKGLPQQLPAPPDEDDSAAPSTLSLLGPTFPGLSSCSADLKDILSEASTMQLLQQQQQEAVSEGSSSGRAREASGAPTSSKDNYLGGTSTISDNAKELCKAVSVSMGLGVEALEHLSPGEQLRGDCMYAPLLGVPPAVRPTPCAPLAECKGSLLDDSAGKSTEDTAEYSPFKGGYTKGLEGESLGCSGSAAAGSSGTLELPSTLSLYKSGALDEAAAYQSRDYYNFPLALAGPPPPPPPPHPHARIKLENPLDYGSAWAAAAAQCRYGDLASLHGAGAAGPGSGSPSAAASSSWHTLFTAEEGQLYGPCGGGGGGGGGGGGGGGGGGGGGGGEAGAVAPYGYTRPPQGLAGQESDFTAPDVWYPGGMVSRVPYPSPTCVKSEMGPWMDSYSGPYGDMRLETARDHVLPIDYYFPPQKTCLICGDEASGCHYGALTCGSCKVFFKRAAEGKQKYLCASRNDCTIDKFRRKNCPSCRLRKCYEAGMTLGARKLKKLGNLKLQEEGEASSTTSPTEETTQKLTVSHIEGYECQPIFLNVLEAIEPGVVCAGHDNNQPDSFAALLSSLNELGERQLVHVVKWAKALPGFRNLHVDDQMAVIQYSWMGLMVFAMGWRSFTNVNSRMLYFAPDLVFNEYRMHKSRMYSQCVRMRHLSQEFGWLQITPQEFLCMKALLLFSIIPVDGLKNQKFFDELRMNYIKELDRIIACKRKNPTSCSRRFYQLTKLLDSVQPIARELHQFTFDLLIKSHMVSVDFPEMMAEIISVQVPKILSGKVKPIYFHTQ

Assay [5] is described as follows: qHTS assay to identify small molecule antagonists of the estrogen receptor beta (ER-beta) signaling pathway - cell viability counter screen (AID 1259382). Also: series mostly up to about 92 µM; nearly all actives have a fitted effect of over 55% in size. The method in brief: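 Cytotoxicity counter screen multiplexed with the beta-lactamase antagonist assay: GripTite HEK293T ER-beta-bla cells were treated 16 hr with test chemicals in the presence of 1nM 17-beta-estradiol, and viability was measured by CellTiter-Glo.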

Assay [6] can be described thus: qHTS assay to identify small molecule agonists or antagonists of the thyroid stimulating hormone receptor (TSHR) signaling pathway - wild type cell line counter screen (AID 1259384; calls by dose curve). A digest of the protocol:
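Wild-type Hek293 cells, 800/well, 18 h at 37C, then compound with Ro20-1724 for 30 min RT. cAMP by HTRF (cAMP-d2/anti-cAMP cryptate), 1 h RT, fluorescence read. 15 concentrations, triplicates.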

Assay [7] has as its target Thyrotropin receptor (Homo sapiens) (UniProt P16473). Kind of assay: qHTS assay to identify small molecule antagonists of the thyroid stimulating hormone receptor (TSHR) signaling pathway (AID 1259385; calls by dose curve; also: nearly all actives have a fitted effect of over 20% in size). The method in brief: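 TSHR-HEK293 cells (800/well) plated 18 h, then compounds with Ro20-1724 and TSH at 1.5 ng/mL final, 30 min at room temperature. cAMP quantified by HTRF (cAMP-d2/anti-cAMP-cryptate, 1 h); 15 concentrations in triplicate.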

Assay [8] is described as follows: qHTS assay to identify small molecule agonists of the estrogen receptor alpha (ER-alpha) signaling pathway in the presence of an antagonist - cell viability counter screen (AID 1259386).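 Also: series mostly up to about 92 µM; cells exposed to compounds for 22 h at 37 °C before the viability read; nearly all actives have a fitted effect of over 30% in size.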 A digest of the protocol: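 Cytotoxicity was measured in parallel with the ERE-luciferase agonist screen, in the same wells. The cells were VM7Luc4E2, which endogenously express ER-alpha, and treatment was with compounds plus 10.0nM ICI-182,780 for 22hr.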

For assay [9], the target named is Progesterone receptor (Homo sapiens) (UniProt P06401). The assay can be described thus: qHTS assay to identify small molecule antagonists of the progesterone receptor (PR) signaling pathway (AID 1346795; active = well fitted inhibition curve with a large enough effect in the signal ratio in the repeat runs, not every such curve was filed as active; the % refers to the signal ratio; also: potency is read from the fitted curve at half-maximal effect). The method in brief: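 PR-UAS-bla HEK293T cells with beta-lactamase reporter under UAS control, in 2% charcoal-stripped FBS, treated with compounds plus 1 nM promegestone (R5020, final) for 16 hr at 37C. Read-out: FRET beta-lactamase substrate fluorescence after 2 hr at room temperature.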
Progesterone receptor (Homo sapiens), sequence (P06401 whole entry, looked up): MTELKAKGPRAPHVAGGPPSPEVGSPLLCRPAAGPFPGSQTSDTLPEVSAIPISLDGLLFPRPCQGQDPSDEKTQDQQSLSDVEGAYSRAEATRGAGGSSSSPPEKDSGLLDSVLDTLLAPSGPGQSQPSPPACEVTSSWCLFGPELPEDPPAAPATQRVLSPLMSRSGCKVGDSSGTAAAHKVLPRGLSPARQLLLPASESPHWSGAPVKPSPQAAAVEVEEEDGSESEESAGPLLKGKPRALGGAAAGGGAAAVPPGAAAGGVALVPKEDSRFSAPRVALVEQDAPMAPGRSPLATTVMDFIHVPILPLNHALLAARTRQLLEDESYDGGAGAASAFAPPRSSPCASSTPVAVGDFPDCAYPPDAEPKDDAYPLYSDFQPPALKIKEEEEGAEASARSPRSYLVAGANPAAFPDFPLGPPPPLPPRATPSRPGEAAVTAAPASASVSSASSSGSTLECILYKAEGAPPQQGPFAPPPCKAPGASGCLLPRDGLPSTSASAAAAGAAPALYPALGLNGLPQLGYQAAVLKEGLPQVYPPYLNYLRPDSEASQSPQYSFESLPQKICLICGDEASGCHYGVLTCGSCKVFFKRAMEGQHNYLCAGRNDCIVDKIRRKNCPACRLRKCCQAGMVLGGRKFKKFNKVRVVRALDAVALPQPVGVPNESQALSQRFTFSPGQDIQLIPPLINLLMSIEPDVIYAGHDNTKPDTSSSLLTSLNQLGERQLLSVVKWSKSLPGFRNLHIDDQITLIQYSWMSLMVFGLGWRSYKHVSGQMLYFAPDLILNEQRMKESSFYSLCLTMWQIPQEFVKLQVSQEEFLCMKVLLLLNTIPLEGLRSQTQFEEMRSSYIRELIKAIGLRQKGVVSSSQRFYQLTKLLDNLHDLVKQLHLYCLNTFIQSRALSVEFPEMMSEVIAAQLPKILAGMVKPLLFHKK

Assay [10] can be described thus: qHTS assay to identify small molecule antagonists of the TGF-beta/Smad signaling pathway - cell viability counter screen (AID 1346824). Also: nearly all actives have a fitted effect of over 50% in size. A digest of the protocol:
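SBE-bla HEK 293T cells, incubated overnight, then compound plus 0.25 ng/mL TGF-beta1 (stock added) for 5 hr at 37 C. Viability was read in the same wells by CellTiter-Glo luminescence after 30 min at room temperature.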

Assay [11] is described as follows: qHTS assay to identify small molecule agonists of the TGF-beta/Smad signaling pathway - cell viability counter screen (AID 1346829). Also: top concentration of the series differs between compounds; nearly all actives have a fitted effect of over 45% in size. The method in brief:
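Compound-treated SBE-bla HEK 293T cells (5 hr, 37 C) were assessed for viability with CellTiter-Glo in parallel with the reporter read.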

Assay [12] in a line: qHTS assay to identify small molecule agonists of the TGF-beta/Smad signaling pathway (AID 1346859; active = well fitted activation curve with a large enough effect in the signal ratio in the repeat runs, not every such curve was filed as active; the % refers to the signal ratio; also: series mostly up to about 77 µM). A digest of the protocol:
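SBE-bla HEK293T cells plated overnight, then compound exposure for 5 h at 37 C. Beta-lactamase reporter read with LiveBLAzer B/G FRET substrate after 2 h at room temperature, fluorescence at 405 nm excitation, 460/530 nm emission.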

For assay [13], the target named is Estrogen receptor beta (Homo sapiens) (UniProt Q92731). Kind of assay: qHTS assay to identify small molecule agonists of the estrogen receptor beta (ER-beta) signaling pathway (AID 1259377; active = well fitted activation curve with a large enough effect in the signal ratio in the repeat runs, not every such curve was filed as active; the % refers to the signal ratio). The method in brief: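 ER-beta-UAS-bla HEK293T cells in medium with 2% charcoal-stripped FBS were exposed to compounds for 16 h at 37C. Beta-lactamase reporter activity was read as fluorescence after 2 h with LiveBLAzer B/G FRET substrate at room temperature.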
Estrogen receptor beta (Homo sapiens), sequence (Q92731 whole entry, looked up): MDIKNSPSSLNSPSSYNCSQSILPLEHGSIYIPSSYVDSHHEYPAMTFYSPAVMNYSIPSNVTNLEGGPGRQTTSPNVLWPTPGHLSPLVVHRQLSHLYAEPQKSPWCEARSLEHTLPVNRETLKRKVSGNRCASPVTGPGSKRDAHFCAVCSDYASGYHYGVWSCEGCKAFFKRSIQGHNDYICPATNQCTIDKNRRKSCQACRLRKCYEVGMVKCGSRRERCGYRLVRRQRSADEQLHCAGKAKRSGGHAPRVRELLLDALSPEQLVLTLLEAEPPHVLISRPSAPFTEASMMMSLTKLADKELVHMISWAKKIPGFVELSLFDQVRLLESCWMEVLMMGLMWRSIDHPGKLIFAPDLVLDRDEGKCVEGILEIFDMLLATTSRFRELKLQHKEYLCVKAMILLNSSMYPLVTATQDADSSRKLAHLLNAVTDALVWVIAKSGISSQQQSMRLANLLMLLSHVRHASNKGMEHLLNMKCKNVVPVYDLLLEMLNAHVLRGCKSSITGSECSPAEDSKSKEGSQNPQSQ

Assay [14] shares this target. The assay can be described thus: qHTS assay to identify small molecule antagonists of the estrogen receptor beta (ER-beta) signaling pathway (AID 1259378; active = well fitted inhibition curve with a large enough effect in the signal ratio in the repeat runs, not every such curve was filed as active; the % refers to the signal ratio). The method in brief:
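ER-beta-UAS-bla HEK293T cells in 2% charcoal-stripped FBS medium treated with compound plus 1nM final 17-beta-estradiol for 16 hr at 37C. Beta-lactamase reporter read by FRET substrate fluorescence after 2 hours at room temperature.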

Assay [15] is described as follows: qHTS assay to identify small molecule agonists of the estrogen receptor beta (ER-beta) signaling pathway - cell viability counter screen (AID 1259380). Also: nearly all actives have a fitted effect of over 30% in size. The method in brief:
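Cytotoxicity is measured in parallel with the reporter screen: after 16 hr compound exposure at 37C and a 2 hr LiveBLAzer step, CellTiter-Glo is added to the same ER-beta-UAS-bla HEK293T wells and luminescence read after 30 min.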

The target in assay [16] is Estrogen receptor (Homo sapiens) (UniProt P03372). Kind of assay: qHTS assay to identify small molecule agonists of the estrogen receptor alpha (ER-alpha) signaling pathway in the presence of an antagonist (AID 1259383; calls by dose curve; also: top concentration of the series differs between compounds; nearly all actives have a fitted effect of over 15% in size). A digest of the protocol: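 Agonist-mode confirmation in the presence of the ER antagonist ICI-182,780 at 10.0nM final. Breast-derived VM7Luc4E2 reporter cells were exposed to compounds for 22hr, and ERE-driven luciferase was quantified by luminescence.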
Estrogen receptor (Homo sapiens), sequence (P03372 whole entry, looked up): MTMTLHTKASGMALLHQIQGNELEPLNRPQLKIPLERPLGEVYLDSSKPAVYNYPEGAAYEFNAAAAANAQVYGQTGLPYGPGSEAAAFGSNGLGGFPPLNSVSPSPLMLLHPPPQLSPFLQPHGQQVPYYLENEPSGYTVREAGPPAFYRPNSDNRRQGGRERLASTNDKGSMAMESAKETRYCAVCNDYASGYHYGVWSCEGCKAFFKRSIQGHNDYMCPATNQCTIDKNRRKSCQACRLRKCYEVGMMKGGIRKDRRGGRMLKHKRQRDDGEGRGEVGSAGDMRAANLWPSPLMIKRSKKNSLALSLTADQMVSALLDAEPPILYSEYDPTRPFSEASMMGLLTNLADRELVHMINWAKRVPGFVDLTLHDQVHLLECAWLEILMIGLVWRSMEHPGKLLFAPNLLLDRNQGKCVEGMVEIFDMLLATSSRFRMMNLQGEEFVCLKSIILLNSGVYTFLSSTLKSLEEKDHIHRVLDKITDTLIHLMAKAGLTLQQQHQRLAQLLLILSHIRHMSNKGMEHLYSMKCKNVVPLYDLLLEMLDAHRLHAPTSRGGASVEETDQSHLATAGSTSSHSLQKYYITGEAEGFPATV

Assay [17] concerns the target Progesterone receptor (Homo sapiens) (UniProt P06401). Kind of assay: qHTS assay to identify small molecule agonists of the progesterone receptor (PR) signaling pathway (AID 1346784; calls by dose curve; also: nearly all actives have a fitted effect of over 30% in size). A digest of the protocol: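 PR-UAS-bla HEK 293T cells (beta-lactamase reporter under UAS) in 2% charcoal-stripped FBS, dosed with 23 nL compound after 6 hr, incubated 16hr at 37C. LiveBLAzer B/G FRET substrate added, fluorescence read after 2 hours.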

Assay [18] is described as follows: qHTS assay to identify small molecule antagonists of the progesterone receptor (PR) signaling pathway - cell viability counter screen (AID 1346798). Also: series mostly up to about 92 µM; nearly all actives have a fitted effect of over 50% in size. A digest of the protocol:
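PR-UAS-bla HEK293T cells, 3,000/well in 2% charcoal-stripped FBS medium, dosed with compounds plus R5020 agonist and incubated 16 h at 37C. Viability then measured in the same wells by CellTiter-Glo luminescence after 30 min at RT.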

The nature of assay [19]: qHTS assay to identify small molecule agonists of the progesterone receptor (PR) signaling pathway - cell viability counter screen (AID 1346799; calls by dose curve; also: nearly all actives have a fitted effect of over 45% in size). The method in brief:
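Counter screen in the PR-UAS-bla HEK293T wells (2% charcoal-stripped FBS, 16 h compound exposure at 37 C) after the bla read. CellTiter-Glo added, 30 min at room temperature, luminescence read as cell viability.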

For assay [20], the target named is Thyrotropin-releasing hormone receptor (Homo sapiens) (UniProt P34981). The assay can be described thus: qHTS assay to identify small molecule antagonists of the thyrotropin-releasing hormone receptor (TRHR) signaling pathway (AID 1346877; active = well fitted inhibition curve with a large enough effect in the repeat runs, not every such curve was filed as active; also: series mostly up to about 51 µM). A digest of the protocol: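 Antagonism is measured as suppression of the calcium response to 1 nM TRH in TRHR-HEK293 cells that have been dye-loaded for 2 h at 37 °C after overnight plating. Each compound is tested at 15 concentrations in triplicate.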
Thyrotropin-releasing hormone receptor (Homo sapiens), sequence (P34981 whole entry, looked up): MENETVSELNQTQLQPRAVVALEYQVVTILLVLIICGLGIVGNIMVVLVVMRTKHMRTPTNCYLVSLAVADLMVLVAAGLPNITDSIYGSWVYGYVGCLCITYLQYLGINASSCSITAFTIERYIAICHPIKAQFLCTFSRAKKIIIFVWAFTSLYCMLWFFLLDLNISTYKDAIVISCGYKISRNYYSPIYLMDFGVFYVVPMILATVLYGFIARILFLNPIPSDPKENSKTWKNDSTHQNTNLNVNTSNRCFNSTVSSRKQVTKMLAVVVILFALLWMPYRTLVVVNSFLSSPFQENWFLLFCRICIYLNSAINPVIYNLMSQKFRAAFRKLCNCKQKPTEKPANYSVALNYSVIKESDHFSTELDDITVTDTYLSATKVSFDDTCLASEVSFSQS

“And” between values parts separate entries of the source, which are not always exact repeats. Identical values can stand only once. Inconclusive results are not listed. More than one record can exist for a structure, and the calls need not agree. The source made the active and inactive calls. Unless noted, calls follow the shape of the dose curve; as a rule, active = well fitted curve in the direction sought with a large enough effect in the repeat runs; inconclusive = weak or mixed curves; inactive = no such curve, though single readings can be large; an effect the other way counts as inactive or inconclusive.

Thyrotropin receptor (Homo sapiens), sequence (P16473 whole entry, looked up): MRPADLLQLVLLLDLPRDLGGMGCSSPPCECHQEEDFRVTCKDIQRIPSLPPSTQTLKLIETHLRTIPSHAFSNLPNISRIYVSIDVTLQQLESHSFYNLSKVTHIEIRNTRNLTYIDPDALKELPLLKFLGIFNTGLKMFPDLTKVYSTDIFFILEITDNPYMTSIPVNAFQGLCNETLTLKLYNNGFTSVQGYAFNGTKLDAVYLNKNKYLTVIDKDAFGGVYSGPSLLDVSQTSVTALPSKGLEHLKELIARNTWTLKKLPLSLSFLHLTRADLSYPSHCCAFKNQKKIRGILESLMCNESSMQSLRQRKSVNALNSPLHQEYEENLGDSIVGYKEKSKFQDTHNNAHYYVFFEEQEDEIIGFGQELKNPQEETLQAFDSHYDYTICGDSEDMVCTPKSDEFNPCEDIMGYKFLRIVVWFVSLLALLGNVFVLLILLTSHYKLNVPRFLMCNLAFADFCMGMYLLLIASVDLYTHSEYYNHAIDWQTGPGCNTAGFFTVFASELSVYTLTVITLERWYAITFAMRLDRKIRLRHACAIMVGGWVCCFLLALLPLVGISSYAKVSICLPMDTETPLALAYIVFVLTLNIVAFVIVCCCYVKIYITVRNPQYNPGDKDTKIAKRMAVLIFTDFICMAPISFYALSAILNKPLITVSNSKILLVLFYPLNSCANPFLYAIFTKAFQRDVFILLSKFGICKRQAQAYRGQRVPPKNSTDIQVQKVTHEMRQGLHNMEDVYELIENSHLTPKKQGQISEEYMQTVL

In the case of `CC(C)(c1ccc(O)cc1)c1ccc(O)cc1`, the compound was called inactive in assay [1], in assay [6], in assay [11] and in assay [12]. Further, the Potency is 38.1 µM (active) and 19.7 µM (active) in assay [2]; “inactive and 27.8 µM (active)” in [4]; 15.2 µM (active) in assay [9]. Further, the Potency entry in [3], in assay [5], in assay [7], in assay [8] and in assay [10] was “inactive” in each case.
For the compound `Nc1nc2c(ncn2COC(CO)CO)c(=O)[nH]1`, the result in assay [1], in assay [13], in assay [14], in assay [6], in [11] and in [12] was inactive. Moreover, the compound was called inactive in [20]. In addition, the Potency entry in [3], in [15], in [5], in [16], in [7] and in [8] was “inactive” in each case. The Potency result in [17], in [9], in assay [18], in [19] and in assay [10] was “inactive” throughout.
With `CC(=O)N(CC(O)CO)c1c(I)c(C(=O)NCCO)c(I)c(C(=O)NCC(O)CO)c1I` (stereo not given), the outcome in assay [1], in assay [6], in [11], in [12] and in assay [20] was inactive. Moreover, the Potency result in assay [3], in assay [15], in [5], in assay [7], in assay [8] and in assay [17] was “inactive” in each case. For the same compound, the Potency result in assay [9], in assay [18], in [19] and in [10] was “inactive” in each case.
For the compound `CC(C[N+](C)(C)C)OC(N)=O` (stereo not given), the call in assay [1], in assay [13], in [14], in assay [11] and in [20] was inactive. For the same compound, the Potency entry in assay [3], in [15], in assay [5], in assay [16], in [8] and in [17] was “inactive” in each case. Moreover, the Potency result in assay [9], in assay [18], in [19] and in assay [10] was “inactive” throughout.
In the case of `O=C(O)CNC(=O)c1ccc([N+](=O)[O-])cc1`, the compound was called inactive in assay [1], in assay [13], in [14], in assay [11], in assay [12] and in [20]. Moreover, the Potency result in [3], in assay [15], in assay [5], in assay [8], in assay [17] and in [9] was “inactive” each time. The Potency entry in assay [18], in [19] and in assay [10] was “inactive” throughout.
For `NC(=O)COCCN1CCN(C(c2ccccc2)c2ccc(Cl)cc2)CC1` (stereo not given), the compound was classed as inactive in assay [1], in assay [6], in assay [11], in assay [12] and in [20]. Further, the Potency entry in assay [3], in assay [15], in assay [4], in [5], in assay [16] and in [7] was “inactive” throughout. In addition, the Potency result in assay [8], in [17], in assay [9], in [18], in assay [19] and in [10] was “inactive” in each case.
In the case of `CCOC(C)(C)C`, the result in assay [1], in assay [6], in assay [11], in [12] and in assay [20] was inactive. Further, the Potency entry in assay [3], in assay [15], in assay [5], in assay [16], in assay [7] and in [8] was “inactive” throughout. The Potency entry in assay [17], in assay [9], in assay [18], in assay [19] and in [10] was “inactive” throughout.
As for `C1OCOCO1`, the call in [1], in assay [6] and in assay [11] was inactive. In addition, the Potency entry in assay [3], in [15], in [5], in [7], in assay [8] and in assay [17] was “inactive” throughout. Further, the Potency result in [9], in [18], in assay [19] and in assay [10] was “inactive” in each case.
Take `NC(CSCC(=O)O)C(=O)O` (stereo not given): the call in [1], in assay [13], in assay [14], in assay [11] and in assay [12] was inactive. In addition, the Potency entry in assay [3], in assay [15], in [5], in assay [16], in assay [8] and in [9] was “inactive” throughout. For the same compound, the Potency result in [18], in [19] and in assay [10] was “inactive” each time.
